# Laboratory results as given in PubChem BioAssay (NCI).
# The panel holds about 83,000 compounds, 20% with a hit somewhere; the sample as a whole holds those more often.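 Results are percent growth after 48 hours of single-concentration exposure. 100 means growth as in untreated cells, lower positive values show inhibition; negative values down to -100 show cell death.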 Unmarked numbers belong to inactive results. The source made the active and inactive calls. Rule for the calls: active = growth percent below 10; inactive = the rest.
# System: M14 melanoma
# Experiment: NCI-60 one-dose screen, 48 h (100 = growth as untreated, 0 = no growth, -100 = all killed)
# Settings: 10 µM unless noted
row,Structure (SMILES),growth
1,Cc1cc2c(c(C)c1Cl)C(=O)/C(=C/c1ccco1)O2,93.2%
2,O=C(Nc1ccc(N2CCNCC2)cc1)c1[nH]ncc1Nc1cc(Oc2ccccc2)ncn1,12.9%
3,CS(=O)(=O)Nc1ccc(C(=O)NC(C(=O)NO)c2ccc(-c3cccc(F)c3)cc2)cc1 (stereo not given),85.3%
4,CC[C@]1(O)C[C@@H]2CN(CCc3c([nH]c4ccccc34)[C@@](C(=O)OC)(c3cc4c(cc3OC)N(C)[C@H]3[C@@](O)(C(=O)OC)[C@H](OC(C)=O)[C@]5(CC)C=CCN6CC[C@]43[C@@H]65)C2)C1,3.97% (active)
5,O=C(CN1C(=O)/C(=C\c2ccc(Cl)cc2)SC1=S)Nc1ncc(Cc2ccc(Cl)cc2)s1,102%
6,CCCCC(O)(c1ccc(Cl)cc1)C(CN1CCOCC1)c1ccc(Cl)cc1 (stereo not given),28.6%
7,O=C(Nc1ccc(C23CC4CC(CC(c5ccccc5)(C4)C2)C3)cc1)c1cccs1,71.1%
8,O=C(COc1cc(O)c2c(=O)cc(-c3ccccc3)oc2c1)Nc1ccccc1,85.4%
9,COc1cc(C(=O)Nc2ccc(-c3nc4ccccc4[nH]3)cc2)cc(OC)c1OC,43.5%
10,COC(=O)[C@@H]1CCCN1C(=O)[C@H]1CCCN1C(=O)[C@@H](Cc1c[nH]c2ccccc12)NC(=S)Nc1cc(C(F)(F)F)cc(C(F)(F)F)c1,39.8%
11,O=C(CCc1nnc2sc(-c3ccc(Cl)cc3Cl)nn12)c1nc2ncccc2[nH]1,-14.2% (active)
12,O=Cc1cc2ccccc2nc1Nc1nccs1,101%
13,O=C(CCc1nnc2sc(Cc3ccccc3Cl)nn12)c1nc2ncccc2[nH]1,96.5%
14,NS(=O)(=O)c1ccc(CCN=C=S)cc1,12.6%
15,CCOc1cc(Cl)c(C(C)NC(=O)c2cccc(OC)c2)cc1OCC (stereo not given),-46.4% (active)
16,CN1CCN(Cc2ccc(C(=O)Nc3cncc(C#Cc4cnc5cccnn45)c3)cc2C(F)(F)F)CC1,34.4%
17,COc1ccc2c(c1)C=C1CSCC3=Cc4cc(OC)ccc4OC13O2,17.2%
18,CN1CCN(Cc2ccc(NC(=O)c3cncc(C#Cc4nc(N)nc5[nH]ncc45)c3)cc2C(F)(F)F)CC1,89.4%
19,COc1cc(C(=O)O/N=C(\N)Cc2cccc3ccccc23)cc(OC)c1OC,-72.7% (active)
20,Nc1nc(-c2cnccn2)nn1-c1nc2ccccc2s1,99.2%
21,COC(=O)C1=C(C)NC(C)=C(C(=O)OC)C(N2C(=O)CCC2=O)C1 (stereo not given),85%
22,COc1ccc(Br)c(/C=C2\SC(=Nc3ccc(O)cc3)NC2=O)c1,97.8%
23,COc1ccc(Cn2c(Br)c3c(c2Br)-c2nc(NC(=O)c4ccc(OC)cc4)sc2CC3)cc1,80.4%
24,Nc1ncnc(N)c1NC(=O)c1ccc(OCc2ccccc2)cc1,108%
25,CCOc1ccc(-c2nonc2NC(=O)c2cccc(C)c2)cc1OCC,71.3%

# System: HCT-15 colon
# Experiment: as above
# Settings: 10 µM unless noted
row,Structure (SMILES),growth
1,c1ccc2c(c1)oc1cc3sccc3nc12,99.5%
2,CC1=C(C(=O)OCC2CCN(C(=O)OC(C)(C)C)CC2)[C@H](c2cccc(C#N)c2)C2=C(CC(C)(C)CC2=O)N1,23.7%
3,O=C(c1nc2ccccc2[nH]1)C1C(c2ccc([N+](=O)[O-])cc2)C2CC3CCCCC3N2[C@@]12C(=O)Nc1cc(Cl)ccc12 (stereo not given in full),11%
4,Nc1ccc(-n2c(=O)oc3ccc(Cl)cc3c2=O)c(Cl)c1,1.16% (active)
5,CC1=C(C(=O)OCC2CCN(C(=O)OC(C)(C)C)CC2)[C@@H](c2cccc(C#N)c2)C2=C(CC(C)(C)CC2=O)N1,19.5%
6,N#Cc1c(N)nc2c(c1N)C(c1ccc(F)cc1)c1ccc(N)cc1O2 (stereo not given),100%
7,COc1ccc(Cn2c(Br)c3c(c2-c2cc(OC)c(OC)c(OC)c2)CCc2sc(NC(=O)c4ccc(OC)cc4)nc2-3)cc1,98.3%
8,O=c1cc(NC2CCN(CCCc3ccccc3)CC2)c2cc(Cl)ccc2o1,14.1%
9,Brc1ccc(Oc2ccc(Nc3ncnc4onc(-c5ccccc5)c34)cc2)cc1,103%
10,NNC(=O)CNC(=O)Nc1n[nH]c(=S)s1,109%
11,COc1ccc(Cn2c(Br)c3c(c2-c2cc(OC)c(OC)c(OC)c2)CCc2sc(NC(C)=O)nc2-3)cc1,51.9%
12,COc1ccc(/C=C2\NC(=O)NC2=O)cc1O,99%
13,Cc1cc2c(c(C)c1Cl)C(=O)/C(=C/c1ccco1)O2,70.8%
14,O=C(Nc1ccc(N2CCNCC2)cc1)c1[nH]ncc1Nc1cc(Oc2ccccc2)ncn1,-35.9% (active)
15,CS(=O)(=O)Nc1ccc(C(=O)NC(C(=O)NO)c2ccc(-c3cccc(F)c3)cc2)cc1 (stereo not given),91.5%
16,CC[C@]1(O)C[C@@H]2CN(CCc3c([nH]c4ccccc34)[C@@](C(=O)OC)(c3cc4c(cc3OC)N(C)[C@H]3[C@@](O)(C(=O)OC)[C@H](OC(C)=O)[C@]5(CC)C=CCN6CC[C@]43[C@@H]65)C2)C1,14.6%
17,O=C(CN1C(=O)/C(=C\c2ccc(Cl)cc2)SC1=S)Nc1ncc(Cc2ccc(Cl)cc2)s1,103%
18,CCCCC(O)(c1ccc(Cl)cc1)C(CN1CCOCC1)c1ccc(Cl)cc1 (stereo not given),34.9%

row,Structure (SMILES),growth
1,O=C(Nc1ccc(C23CC4CC(CC(c5ccccc5)(C4)C2)C3)cc1)c1cccs1,60.2%
2,O=C(COc1cc(O)c2c(=O)cc(-c3ccccc3)oc2c1)Nc1ccccc1,96%
3,COC(=O)[C@@H]1CCCN1C(=O)[C@H]1CCCN1C(=O)[C@@H](Cc1c[nH]c2ccccc12)NC(=S)Nc1cc(C(F)(F)F)cc(C(F)(F)F)c1,43.5%
4,O=C(CCc1nnc2sc(-c3ccc(Cl)cc3Cl)nn12)c1nc2ncccc2[nH]1,-40.2% (active)
5,O=Cc1cc2ccccc2nc1Nc1nccs1,46.4%
6,O=C(CCc1nnc2sc(Cc3ccccc3Cl)nn12)c1nc2ncccc2[nH]1,98.9%
7,NS(=O)(=O)c1ccc(CCN=C=S)cc1,0.368% (active)
8,CCOc1cc(Cl)c(C(C)NC(=O)c2cccc(OC)c2)cc1OCC (stereo not given),3.34% (active)
9,CN1CCN(Cc2ccc(C(=O)Nc3cncc(C#Cc4cnc5cccnn45)c3)cc2C(F)(F)F)CC1,38.8%
10,COc1ccc2c(c1)C=C1CSCC3=Cc4cc(OC)ccc4OC13O2,18.2%
11,CN1CCN(Cc2ccc(NC(=O)c3cncc(C#Cc4nc(N)nc5[nH]ncc45)c3)cc2C(F)(F)F)CC1,97.8%
12,Nc1nc(-c2cnccn2)nn1-c1nc2ccccc2s1,103%
13,COC(=O)C1=C(C)NC(C)=C(C(=O)OC)C(N2C(=O)CCC2=O)C1 (stereo not given),78.4%
14,COc1ccc(Br)c(/C=C2\SC(=Nc3ccc(O)cc3)NC2=O)c1,79.3%
15,COc1ccc(Cn2c(Br)c3c(c2Br)-c2nc(NC(=O)c4ccc(OC)cc4)sc2CC3)cc1,92.8%
16,Nc1ncnc(N)c1NC(=O)c1ccc(OCc2ccccc2)cc1,99.5%
17,CCOc1ccc(-c2nonc2NC(=O)c2cccc(C)c2)cc1OCC,65.2%
